Screens deposited in PubChem BioAssay by Buhrlage Lab, Dana-Farber Cancer Institute and Novartis Institutes for BioMedical Research (Cambridge, Mass).
A selection: hits, their analogues and other compounds. The true share with any hit is near 13%.
USP30 inh: blocks human USP30 ubiquitin-rhodamine cleavage. 47,000 tested, 5.3% active. inhibition, % at 25 µM. purified USP30, Ub-rhodamine cleavage fluorescence. Q70CQ3. AID 1645860
Target sequence (Q70CQ3 whole entry, looked up): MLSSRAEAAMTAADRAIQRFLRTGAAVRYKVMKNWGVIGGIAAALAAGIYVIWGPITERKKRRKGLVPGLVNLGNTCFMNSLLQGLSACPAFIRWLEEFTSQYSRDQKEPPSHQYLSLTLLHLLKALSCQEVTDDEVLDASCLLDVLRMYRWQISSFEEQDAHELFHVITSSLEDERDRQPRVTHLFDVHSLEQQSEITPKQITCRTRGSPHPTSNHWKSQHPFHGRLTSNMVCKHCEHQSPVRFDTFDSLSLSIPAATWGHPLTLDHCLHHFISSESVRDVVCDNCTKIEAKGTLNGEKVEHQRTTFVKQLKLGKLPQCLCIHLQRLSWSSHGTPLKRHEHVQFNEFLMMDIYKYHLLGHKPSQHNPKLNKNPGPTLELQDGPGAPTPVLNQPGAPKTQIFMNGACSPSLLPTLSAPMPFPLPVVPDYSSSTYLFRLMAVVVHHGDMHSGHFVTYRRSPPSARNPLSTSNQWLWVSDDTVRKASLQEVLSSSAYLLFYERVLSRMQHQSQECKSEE
USP8 inh: inhibitors of human USP8 deubiquitinase; P40818; purified USP8, Ub-rhodamine cleavage fluorescence, 30 min; inhibition, % at 20 µM; 47,000 tested, 4.2% active
USP10 block: human USP10 deubiquitinase inhibition. 47,000 tested, 1.1% active. inhibition, % at 20 µM. Q14694. purified USP10, Ub-rhodamine fluorescence, 60 min
USP28 inh: inhibitors of human USP28 deubiquitinase. purified USP28, Ub-rhodamine cleavage fluorescence, 30 min. 47,000 tested, 3% active. Q96RU2. inhibition, % at 25 µM. AID 1645857
USP17 inh: human USP17-like deubiquitinase inhibition | inhibition, % at 50 µM | purified USP17, Ub-rhodamine cleavage fluorescence, 3 h | 47,000 tested, 6.5% active
Numbers stand for hits; - = inactive; . = no result shown. Rule as the data show it: active = inhibition above about 30%; inactive = the rest.

SMILES | USP30 inh | USP8 inh | USP10 block | USP28 inh | USP17 inh
O=C(CN(c1cccc2cccnc12)S(=O)(=O)c1ccccc1)N1CCc2ccccc21 | - | - | - | - | -
Cc1nnc2ccc(-c3noc(Cc4cccc(F)c4)n3)cn12 | - | - | - | - | .
COc1ccccc1NC(=O)COc1cccc2c1OC(C)(C)C2 | - | - | - | - | -
Cc1ccc(S(=O)(=O)N2CCOCC2)cc1C(=O)NCCc1ccc(S(N)(=O)=O)cc1 | - | - | - | - | -
COc1ccc(-c2nc(-c3cn(-c4ccccc4)nn3)no2)c(OC)c1 | 94 | 38 | - | 54 | 71
CCOC(=O)c1ccc(N2CCN(CC)CC2)c(NC(=O)Cc2ccccc2)c1 | - | - | - | - | -
Cn1c2ccc(F)cc2c2ncn(Cc3ccc4c(c3)OCO4)c(=O)c21 | - | 32 | - | - | -
Cc1ccc(Cn2cc(-c3noc(-c4ccco4)n3)nn2)cc1 | - | - | - | - | -
O=C(Cc1n[nH]c(Cc2ccc(F)cc2)n1)NC1CCCCCC1 | - | 42 | - | - | -
CCN1CCN(c2ccc(C(=O)O)cc2NS(=O)(=O)c2ccc(C(C)C)cc2)CC1 | - | 81 | - | - | -
O=C(C1CCCN(S(=O)(=O)N2CCCCCC2)C1)N1CCN(c2ccccn2)CC1 (stereo not drawn) | - | - | - | - | -
Cc1ccc(-c2nc(C)sc2CC(=O)Nc2ccccc2N2CCOCC2)cc1 | - | - | - | - | -
CC(=O)N1CCC(Cc2ccnc(Nc3cccc(C)n3)c2)CC1 | - | - | - | - | -
Cc1ccc(Cn2nnc3c(=O)[nH]c(C4CCN(C(=O)C5CCC5)CC4)nc32)cc1 | - | - | - | - | -
COc1cccc(NC(=O)Cn2cc(C(=O)c3ccc(C)cc3)c(=O)c3cc(Cl)ccc32)c1 | - | 73 | 43 | - | -
CCCCN(C=C1NC(=O)c2ccccc2N1)CC(=O)Nc1ccc(Cl)cc1F | - | - | - | - | -
CN(Cc1ccco1)C(=O)c1ccc2ccnc(N3CCN(c4ccc(Cl)cc4)CC3)c2c1 | - | - | - | - | -
COC(=O)c1cc2sccc2n1CC(=O)Nc1cccc(SC)c1 | 36 | - | - | - | -
COc1cccc(CNC(=O)c2ccc3c(=O)nc4c(-c5cccc(C)c5)n[nH]n4c3c2)c1 | - | 43 | - | - | -
O=C(c1nnn(-c2ccccc2)n1)N1CCC(Cc2ccccc2)CC1 | 31 | - | - | 39 | -
COc1ccc(-c2ocnc2C(=O)Nc2ccc(C)c(F)c2)cc1OC | - | - | - | - | -
C=C(C)CSc1nc(CC)nc2sc3c(c12)CC(C)(C)OC3 | - | - | - | - | -
COCCn1c(C)c(C)c(S(=O)(=O)c2ccccc2)c1NC(=O)c1ccccc1 | - | - | - | - | -
NS(=O)(=O)c1ccc(CNS(=O)(=O)c2ccc(-c3ccccn3)s2)cc1 | 60 | - | - | - | .
COc1ccccc1/C=C(\C(=O)N1CCN(c2ccccc2)CC1)c1ccccc1 | 35.3 | - | - | - | -
SMILES | USP30 inh | USP8 inh | USP10 block | USP28 inh | USP17 inh
O=C(Nc1oc2ccccc2c(=O)c1-c1ccc(F)cc1)c1ccccc1 | - | - | - | - | -
C=C(C)CSc1nc(Cc2ccccc2)nc2sc3c(c12)CC(C)(C)OC3 | - | - | - | 33 | -
COc1cccc(NC(=O)N2CCC3(CC2)CC[C@@]2(C(=O)N(C)C)CN(C(C)=O)C[C@@H]32)c1 | - | - | - | - | -
Cc1c(S(=O)(=O)N2CCCC2)cc(C(=O)Nc2ccccc2)n1C | - | - | - | - | 46
CNc1nccnc1C1CN(C(=O)c2ccc3ccccc3n2)CCO1 (stereo not drawn) | - | - | - | - | -
Cc1ccc2c(c1C)NC(=O)[C@]21[C@@H]2C(=O)N(c3ccc(F)c(Cl)c3)C(=O)[C@@H]2[C@@H]2CCCN21 | - | - | - | - | -
Cc1nc(Nc2ccc(Cl)cn2)sc1C(=O)NCc1ccccn1 | - | 50 | - | - | -
CC1=C(C(=O)Nc2ccccc2C)C(c2ccc(OCc3ccccc3F)cc2)n2ncnc2N1 (stereo not drawn) | - | - | - | - | 62
Cc1ccc(NC(=O)c2cc3c(s2)CCC3)cc1 | - | 49 | - | 37 | 49
COc1ccc(-c2ccccc2)cc1CN1CC[C@@]2(NC(C)=O)CNC[C@H]2C1 | - | - | - | - | -
COc1ccccc1-c1nc(-c2cn(-c3ccc(F)cc3)nn2)no1 | 41 | 89 | 33 | - | 31
COC(=O)c1ccc(NC(=O)c2ccc(COc3cc(Cl)ccc3Cl)cc2)cc1 | - | - | - | - | 47
Cc1nc(-c2ccccc2)nc2c1CC(=O)N2Cc1cccnc1 | - | 52 | - | - | -
O=C(Nc1ccc2c(c1)OCCO2)c1cc(-c2ccccn2)nc2ccccc12 | - | - | - | - | -
Cc1ccc(NC2c3ccccc3C(=O)N2c2ccccn2)cc1 (stereo not drawn) | - | - | - | - | -
O=c1[nH]c(C2CCN(S(=O)(=O)c3ccc(S(=O)(=O)N4CCOCC4)cc3)CC2)nc2c1nnn2Cc1cccc(F)c1 | - | - | - | - | -
CCc1ccc(NC(=O)Cn2cnc3c(nc4n3CCCCC4)c2=O)cc1 | - | - | - | - | -
O=C(NCCOc1ccc(-c2ccc(F)cc2)nn1)c1ccccc1[N+](=O)[O-] | - | - | - | - | -
Cc1ccccc1OCCSc1nc2ccccc2n1CC(=O)NC1CC1 | 50 | - | - | - | 31
CC[C@@H](C(=O)[C@@H](C)[C@@H](O)[C@H](C)CCc1ccc(C)c(O)c1C(=O)O)[C@@H]1O[C@](CC)([C@H]2CC[C@](O)(CC)[C@H](C)O2)C[C@@H]1C | 60 | - | 60 | - | 56
Cc1[nH]c2ccccc2c1C(=O)CSc1nnc(-c2cccc(S(=O)(=O)N3CCOCC3)c2)n1-c1ccc(F)cc1 | - | - | - | - | -
Cc1cccc(C(=O)Nc2c(C(=O)NCc3ccccn3)[nH]c3ccccc23)c1 | - | - | - | - | -
CCn1cc(S(=O)(=O)NCc2ccccc2)c2cccnc21 | - | 35.2 | - | - | 41.1
CCS(=O)(=O)N1CCCc2cc(C(=O)Nc3ccccc3OC)ccc21 | - | - | - | - | -
COc1cc2nc(SCc3cccc(C(F)(F)F)c3)n(Cc3ccco3)c(=N)c2cc1OC | - | - | - | - | -
COc1ccc2c(CNCCc3ccccc3)c(C(=O)O)n(Cc3ccc(F)cc3Cl)c2c1 | 30 | - | - | - | -
CCc1ccc(-n2ccc(=O)c(-c3nc(-c4ccncc4)no3)n2)cc1 | . | - | - | . | 39
Cc1ccc2c(c1)c(=O)cc(C(F)(F)F)n2C[C@H]1CCCN1C(=O)C1CC1 | 41 | - | - | - | -
Cc1nc2ccc(NC(=O)c3cccc(C(F)(F)F)c3)cc2nc1C | - | - | - | - | -
